# Assay results: PubChem BioAssay (NCATS)
# Records with an inconclusive call do not appear. A call without a number means that no potency is given here. Activity calls are given as the source filed them. Calls follow the shape of the dose curve; as a rule, active = well fitted curve in the direction sought with a large enough effect; inconclusive = small, poorly fitted or top-dose-only effect, or another doubt; inactive = no such curve, though single readings can be large; an effect the other way counts as inactive or inconclusive.
# Experiments:
# [1] = molecular target: N-terminal Xaa-Pro-Lys N-methyltransferase 1 (Homo sapiens) (UniProt Q9BV86); test: qHTS Assay for Inhibitors of N-terminal methyltransferase 1 (NTMT1): LOPAC validation of the NTMT1 SAHH-coupled ThioGlo3 Assay (AID 1347143);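 also: SAH from peptide methylation measured as thiol fluorescence via SAHH coupling and ThioGlo3; nearly all actives have a fitted effect of over 70% in size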; also: potency is read from the fitted curve at half-maximal effect
# Sequence of N-terminal Xaa-Pro-Lys N-methyltransferase 1 (Homo sapiens) (Q9BV86 whole entry, looked up): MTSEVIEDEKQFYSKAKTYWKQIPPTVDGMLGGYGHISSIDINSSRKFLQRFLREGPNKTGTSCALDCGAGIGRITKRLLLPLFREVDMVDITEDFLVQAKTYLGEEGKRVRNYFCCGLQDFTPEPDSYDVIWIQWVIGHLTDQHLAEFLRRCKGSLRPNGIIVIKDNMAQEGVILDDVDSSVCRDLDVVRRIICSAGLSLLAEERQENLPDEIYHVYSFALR
# Method in brief: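 Recombinant human NTMT1 (125nM) was pre-incubated 1 min at room temperature with compounds over a concentration range, then a mix of 100uM SAM, 10uM SAHH and 15uM ThioGlo3 (concentrations in added reagent) was added. ThioGlo3 fluorescence (ex 340/em 450nm) after 30 min was normalized to the initial reading.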
# [2] = system: Zika virus NS2B-NS3 protease (unlinked); test: Optimization of GU AMC qHTS for Zika virus inhibitors: Unlinked NS2B-NS3 protease assay (AID 1347151); also: nearly all actives have a fitted effect of over 80% in size; also: potency is read from the fitted curve at half-maximal effect
# Method in brief: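 Unlinked protease (25 nM final); buffer 10 mM Tris-HCl pH 8.0 + 0.01% Tween 20; AMC substrate; 15 min RT, dark; Δfluorescence normalized to no-inhibitor/no-enzyme controls; 4-parameter Hill fit.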
# [3] = system: Zika virus NS2B-NS3 protease; test: Primary screen GU AMC qHTS for Zika virus inhibitors (AID 1347154); also: nearly all actives have a fitted effect of over 70% in size
# Method in brief: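 Unlinked Zika NS2B hydrophilic domain–NS3 protease complex at 25 nM in 10 mM Tris-HCl pH 8.0, 0.01% Tween 20, with an AMC peptide substrate. Fluorescence change (340/450 nm) over 15 min at room temperature, normalized to controls, fitted to 4-parameter Hill.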
# Furin (Homo sapiens) = Furin (Homo sapiens) (UniProt P09958); test: Furin counterscreen qHTS for Zika virus inhibitors (AID 1347149);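 also: purified recombinant full-length human furin enzyme at 5 nM; fluorescence gain from furin cutting a BOC-RVRR-AMC peptide substrate over 15 min; top concentration of the series differs between compounds; nearly all actives have a fitted effect of over 70% in size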
# Sequence of Furin (Homo sapiens) (P09958 whole entry, looked up): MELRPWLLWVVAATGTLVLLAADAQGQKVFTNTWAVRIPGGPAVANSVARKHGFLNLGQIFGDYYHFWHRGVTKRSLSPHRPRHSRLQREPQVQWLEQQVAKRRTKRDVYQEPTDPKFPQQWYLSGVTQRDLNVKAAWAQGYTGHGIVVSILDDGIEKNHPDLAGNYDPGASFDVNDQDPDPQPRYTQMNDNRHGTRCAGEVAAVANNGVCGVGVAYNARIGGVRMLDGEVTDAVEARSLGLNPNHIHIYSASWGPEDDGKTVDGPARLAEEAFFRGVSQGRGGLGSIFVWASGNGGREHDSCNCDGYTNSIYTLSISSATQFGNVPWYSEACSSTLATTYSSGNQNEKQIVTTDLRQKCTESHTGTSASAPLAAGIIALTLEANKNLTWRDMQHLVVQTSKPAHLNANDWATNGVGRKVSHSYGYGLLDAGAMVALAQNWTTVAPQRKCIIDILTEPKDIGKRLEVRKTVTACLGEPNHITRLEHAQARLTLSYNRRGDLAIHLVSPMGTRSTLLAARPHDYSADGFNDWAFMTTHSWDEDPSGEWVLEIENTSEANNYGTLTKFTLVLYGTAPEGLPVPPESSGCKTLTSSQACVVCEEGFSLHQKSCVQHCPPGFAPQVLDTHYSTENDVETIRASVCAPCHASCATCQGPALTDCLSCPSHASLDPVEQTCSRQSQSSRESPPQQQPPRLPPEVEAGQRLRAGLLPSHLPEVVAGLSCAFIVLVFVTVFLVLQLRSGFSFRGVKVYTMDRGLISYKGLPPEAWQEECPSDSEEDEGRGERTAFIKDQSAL
# Method in brief: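 Fluorogenic cleavage of BOC-RVRR-AMC (2 microM final, Km ~15 µM) was monitored (ex 340, em 450 nm) at 37C after 15 min RT preincubation of 5 nM furin with compounds in HEPES pH 7.0 buffer with CaCl2 and Triton X-100. Percent inhibition was fitted to a 4-parameter Hill curve.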
# [4] = system: Zika virus NS2B-NS3 protease (linked construct); test: Confirmatory screen NINDS AMC qHTS for Zika virus inhibitors (AID 1347152);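 also: AMC fluorescence gain from cleaved Bz-Nle-KRR-AMC substrate over 15 min; top concentration of the series differs between compounds; nearly all actives have a fitted effect of over 70% in size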
# Method in brief: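 Enzyme (1 nM, linked construct) was preincubated with compound for 15 minutes at room temperature in 10 mM Tris-HCl pH 8.0 with 0.01% Tween 20. Bz-Nle-Lys-Arg-Arg-AMC was then added to 10 microM, and AMC fluorescence was recorded immediately and after 15 minutes.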
# [5] = system: Zika virus NS2B-NS3 protease (unlinked complex); test: Confirmatory screen GU AMC qHTS for Zika virus inhibitors (AID 1347153); also: nearly all actives have a fitted effect of over 70% in size
# Method in brief: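 Noncovalent NS2B hydrophilic domain/NS3 protease complex (25 nM) in 10 mM Tris-HCl pH 8.0, 0.01% Tween 20 was preincubated 15 min at room temperature with compounds. Then 10 µM AMC substrate (Km 18.3 µM) was added; fluorescence was read over 15 min and fitted to a 4-parameter Hill equation.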
# [6] = Confirmatory screen GU Rhodamine qHTS for Zika virus inhibitors qHTS (AID 1347157)
# Method in brief: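 Noncovalent NS2B hydrophilic domain/NS3 protease complex (25 nM final) in 10 mM Tris-HCl pH 8.0, 0.01% Tween 20, preincubated 15 min with compounds (up to 114 microM), then 1.5 microM Rhodamine110 substrate. Fluorescence change over 15 min fitted to 4-parameter Hill.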
# [7] = system: Zika virus NS2B-NS3 protease (unlinked complex); test: Primary screen GU Rhodamine qHTS for Zika virus inhibitors: Unlinked NS2B-NS3 protease assay (AID 1347159); also: potency is read from the fitted curve at half-maximal effect; nearly all actives have a fitted effect of over 60% in size
# Method in brief: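 Noncovalent NS2B hydrophilic domain–NS3 protease domain complex (25 nM) preincubated 15 min at room temperature with compounds (up to 114 microM) in 10 mM Tris-HCl pH 8.0, 0.01% Tween 20; 1.5 microM Rhodamine110 substrate added, fluorescence change over 15 min fitted to Hill equation.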
# [8] = system: Zika virus NS2B-NS3 protease (linked construct); test: Primary screen NINDS Rhodamine qHTS for Zika virus inhibitors (AID 1347160); also: potency is read from the fitted curve at half-maximal effect; nearly all actives have a fitted effect of over 55% in size
# Method in brief: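 Purified linked NS2B-NS3 protease (NS2B hydrophilic domain joined to NS3 protease by flexible linker), 25 nM in 10 mM Tris-HCl pH 8.0, 0.01% Tween 20. Compounds titrated, 15 min preincubation at room temperature; 1.5 microM Rhodamine110 substrate, FITC fluorescence change over 15 min.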
# [9] = Confirmatory screen NINDS Rhodamine qHTS for Zika virus inhibitors (AID 1347161); also: potency is read from the fitted curve at half-maximal effect; nearly all actives have a fitted effect of over 60% in size
# Method in brief: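 Kinetic fluorescence (Ex 480 nm, Em 540 nm) over 15 min with 1.5 microM Rhodamine110 peptide and 25 nM linked protease.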
# [10] = system: Zika virus NS2B-NS3 protease (linked); test: 384 well plate NINDS AMC confirmatory qHTS for Zika virus inhibitors (AID 1347163); conditions: Recombinant NS2B-NS3 protease, Ac-VKTGKR-AMC fluorescence; also: potency is read from the fitted curve at half-maximal effect; nearly all actives have a fitted effect of over 50% in size
# Method in brief: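 Linked protease 5/30/60 nM final; cpds up to 1 mM final, ~15 min preinc. Substrate Ac-VKTGKR-AMC 30 microM final. RT, dark, 25 min; FI ex 355/em 460; normalized to no-enzyme/no-inhibitor ctrls.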
smiles,measurement,setting,value
CCCN1CCc2cc(O)cc3c2[C@H]1Cc1ccc(O)c(O)c1-3,Potency,[1],35.5 µM (active)
same,Potency,[2],26.7 µM (active)
c1ccc2cc(CC3=NCCN3)ccc2c1,Potency,[1],inactive
same,Potency,[2],inactive
CCS(=O)(=O)Nc1cccc(C(=C2CCCCC2)c2cnc[nH]2)c1,Potency,[1],inactive
same,Potency,[2],inactive
C[C@H](N)Cc1cccc(C(F)(F)F)c1,Potency,[1],inactive
same,Potency,[2],inactive
CC(C)(C)c1o[nH]c(=O)c1CC(N)C(=O)O (centres undefined),Potency,[1],inactive
same,Potency,[2],inactive
CN(N=O)c1cc(O)ccc1O,Potency,[1],3.55 µM (active)
same,Potency,[2],inactive
CC(C)(C)OC(=O)NC1[C@H]2CNC[C@@H]12 (some centres undefined),Potency,[1],inactive
same,Potency,[2],inactive
O=C(NC1CN2CCC1CC2)c1cc2ccoc2cn1 (centres undefined),Potency,[1],inactive
same,Potency,[2],inactive
O=C1C=CC(=O)C=C1,Potency,[1],inactive
same,Potency,[2],inactive
O=[N+]([O-])/C=C/c1ccc2c(c1)OCO2,Potency,[1],39.8 µM (active)
same,Potency,[2],inactive
CC(=O)NBr,Potency,[1],inactive
same,Potency,[2],inactive
Cc1sc2ccccc2c1CC1=NCCN1,Potency,[1],79.4 µM (active)
same,Potency,[2],26.7 µM (active)
OCc1cnc[nH]1,Potency,[1],inactive
same,Potency,[2],inactive
Nc1cc2c(ncn2CCOCP(=O)(O)O)c(=O)[nH]1,Potency,[1],inactive
same,Potency,[2],inactive
COc1ccc(OC)c(C(O)C(C)N)c1 (centres undefined),Potency,[1],inactive
same,Potency,[2],inactive
NCCCP(=O)(O)O,Potency,[1],inactive
same,Potency,[2],inactive
COc1ccc(CNC(=O)/C=C/c2ccc3[nH]cc(CCN(C)C)c3c2)cc1,Potency,[1],inactive
same,Potency,[2],inactive
NNC(=O)c1ccc(O)cc1,Potency,[1],inactive
same,Potency,[2],inactive
CCCn1c(=O)c2[nH]c(C3CCCC3)nc2n(CCCOC(=O)c2ccc(S(=O)(=O)F)cc2)c1=O,Potency,[1],inactive
same,Potency,[2],inactive
[Cl-].[Cl][Pt].[NH2-].[NH2-].c1ccncc1,Potency,[1],7.08 µM (active)
same,Potency,[2],inactive
C=CCN1C[C@@H](C)N([C@H](c2ccc(C(=O)N(CC)CC)cc2)c2cccc(OC)c2)C[C@@H]1C,Potency,[1],inactive
same,Potency,[2],inactive
CC(N)c1cccc(Cl)c1Cl (centres undefined),Potency,[1],inactive
same,Potency,[2],inactive
C[N+](C)(C)CC#CCN1CCCC1=O,Potency,[1],28.2 µM (active)
same,Potency,[2],inactive
same,Potency,[3],inactive
Cc1cc([C@@H]2CCCN2C)on1,Potency,[1],inactive
same,Potency,[2],inactive
CC(C)NP(=O)(NC(C)C)OP(=O)(NC(C)C)NC(C)C,Potency,[1],inactive
same,Potency,[2],inactive
C[C@H](Cc1ccc2c(c1)OC(C(=O)O)(C(=O)O)O2)NC[C@H](O)c1cccc(Cl)c1,Potency,[1],inactive
same,Potency,[2],inactive
NC(N)=Nc1ccc2[nH]c3c(c2c1)C[C@@]1(O)[C@H]2Cc4ccc(O)c5c4[C@@]1(CCN2CC1CC1)[C@H]3O5,Potency,[1],22.4 µM (active)
same,Potency,[2],inactive
NC(C(=O)O)c1cc(=O)[nH]o1 (centres undefined),Potency,[1],inactive
same,Potency,[2],inactive
same,Potency,[3],inactive
C[N+]1(C)C2CCC1CC(OC(=O)c1c[nH]c3ccccc13)C2 (centres undefined),Potency,[1],31.6 µM (active)
same,Potency,[2],inactive
CN1CCc2cc(O)cc3c2[C@H]1Cc1ccc(O)c(O)c1-3,Potency,[1],35.5 µM (active)
same,Potency,[2],23.8 µM (active)
CC(Cc1ccc(OCC(=O)O)cc1)NCC(O)c1cccc(Cl)c1 (centres undefined),Potency,[1],inactive
same,Potency,[2],inactive
same,Potency,[3],inactive
Ic1ccccc1CNC1C2CCN(CC2)C1C(c1ccccc1)c1ccccc1 (centres undefined),Potency,[2],inactive
C[C@@]1(C(=O)O)CC[C@]2(C)CC[C@]3(C)C4=CC(=O)c5cc(O)c(O)cc5[C@]4(C)CC[C@@]3(C)[C@@H]2C1,Potency,Furin (Homo sapiens),inactive
same,Potency,[4],inactive
same,Potency,[5],inactive
same,Potency,[6],2.42 µM (active)
same,Potency,[7],3.98 µM (active)
same,Potency,[8],7.94 µM (active)
same,Potency,[9],1.36 µM (active)
same,Potency,[10],56.2 µM (active)
NC(=O)c1ccc(OCC(O)CN2CC=C(c3ccc(F)cc3)CC2)cc1 (centres undefined),Potency,[2],inactive
Cc1o[nH]c(=O)c1CC(N)C(=O)O (centres undefined),Potency,[2],inactive
CN(C(=O)Cc1ccc(Cl)c(Cl)c1)C(CN1CCCC1)c1cccc(OCC(=O)O)c1 (centres undefined),Potency,[1],inactive
same,Potency,[2],inactive
same,Potency,[3],inactive
CC(=O)OCC1=C(C(=O)O)N2C(=O)[C@@H](NC(=O)CCC[C@@H](N)C(=O)O)[C@H]2SC1,Potency,[2],inactive
CO[C@H]1CC=C2CCN3CCC4=C(CC(=O)OC4)[C@]23C1,Potency,[2],inactive
same,Potency,[3],inactive
CN1C2CCC1CC(OC(c1ccccc1)c1ccccc1N)C2 (centres undefined),Potency,[1],inactive
same,Potency,[2],inactive
same,Potency,[3],inactive
C[C@@H]1[C@@H]2Cc3ccc(O)cc3[C@@]1(C)CCN2CC1CC1,Potency,Furin (Homo sapiens),inactive
same,Potency,[2],inactive
CCCN(CCC)CCc1ccc(O)c(O)c1,Potency,[1],inactive
same,Potency,[3],inactive
